PubChem BioAssay (NCI)
The panel holds about 79,000 compounds, 15% with a hit somewhere; the sample as a whole holds those more often. Calls of active or inactive are those of the source. Cut-off read from the data, not from the text of the source: active = growth inhibition above about 70%; inactive = the rest.

Assays:
[1] = NCI Yeast Anticancer Drug Screen. Data for the rad52 strain (AID 147);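 note: 0% = growth of vehicle-treated control cultures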; conditions: S. cerevisiae rad52 mutant growth inhibition, hits give high values
Method in brief: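 Read-out: growth inhibition versus vehicle-treated controls. Cells were a DNA repair-deficient yeast strain treated with compounds.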

[2] = NCI Yeast Anticancer Drug Screen. Data for the wt1 strain (AID 149);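 note: 0% = growth of vehicle-treated wt1 cultures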; conditions: S. cerevisiae wt1 strain (SPY 50644) growth inhibition, hits give high values
Method in brief: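 Each compound is tested on wt1 yeast and the loss of growth versus vehicle gives the inhibition value.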

[3] = NCI Yeast Anticancer Drug Screen. Data for the rad50EPP+ strain (AID 151);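 note: 0% = growth of vehicle-treated control cultures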; conditions: S. cerevisiae rad50 mutant strain, hits give high values
Method in brief: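 Growth inhibition read against vehicle controls in rad50EPP+ yeast, a strain altered in DNA damage repair, after compound exposure.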

[4] = NCI Yeast Anticancer Drug Screen. Data for the mgt1 strain (AID 153); conditions: S. cerevisiae mgt1 mutant growth inhibition, hits give high values
Method in brief: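 mgt1 yeast grown with test compound; read-out is growth inhibition versus vehicle-treated cultures.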

[5] = NCI Yeast Anticancer Drug Screen. Data for the rad50 strain (AID 155);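 note: 0% = growth of vehicle-only cultures of the same strain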; conditions: S. cerevisiae rad50 strain growth inhibition, hits give high values
Method in brief: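 Vehicle-treated cultures provide the reference for the growth inhibition reported for compound-exposed, repair-deficient yeast.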

[6] = NCI Yeast Anticancer Drug Screen. Data for the mec2-1 strain (AID 157); conditions: S. cerevisiae mec2-1 strain, hits give high values
Method in brief: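 Yeast mec2-1 mutant treated with compound. Readout: growth inhibition vs vehicle controls.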

[7] = NCI Yeast Anticancer Drug Screen. Data for the rad14 strain (AID 159);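 note: 0% = growth of vehicle-treated control cultures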; conditions: S. cerevisiae rad14 strain growth inhibition, hits give high values
Method in brief: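 Inhibition of growth is reported for a repair-deficient yeast mutant following compound treatment, calculated relative to cultures that received vehicle.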

[8] = NCI Yeast Anticancer Drug Screen. Data for the sgs1 mgt1 strain (AID 161);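 note: 0% = growth of cultures given vehicle only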; conditions: S. cerevisiae sgs1 mgt1 strain, hits give high values
Method in brief: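 Read-out: growth inhibition vs vehicle controls. Cells: mutant yeast strain deficient in DNA damage repair.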

[9] = NCI Yeast Anticancer Drug Screen. Data for the CLN2oe strain (AID 163);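 note: 0% = growth of vehicle-only control cultures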; conditions: S. cerevisiae CLN2oe strain, hits give high values
Method in brief: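 Read-out: yeast growth inhibition, expressed relative to vehicle-only controls. The strain bears an engineered cell-cycle alteration.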

[10] = NCI Yeast Anticancer Drug Screen. Data for the cln2 rad14 strain (AID 165);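 note: 0% = growth equal to vehicle treated cultures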; conditions: S. cerevisiae cln2 rad14 strain, hits give high values
Method in brief: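 cln2 rad14 yeast strain; compound exposure; growth inhibition read vs vehicle controls.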

[11] = NCI Yeast Anticancer Drug Screen. Data for the bub3 strain (AID 167); conditions: S. cerevisiae bub3 mutant strain, hits give high values
Method in brief: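 Mutant yeast screening strain plus compound; vehicle-treated cultures serve as the 0% inhibition reference.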

[12] = NCI Yeast Anticancer Drug Screen. Data for the wt2 strain (AID 169); conditions: S. cerevisiae wt2 strain growth inhibition, hits give high values
Method in brief: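 Read-out: growth inhibition versus vehicle-treated control cultures after compound exposure of the yeast strain.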

[13] = NCI Yeast Anticancer Drug Screen. Data for the mlh1 strain (AID 171);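 note: 0% = growth of vehicle-treated control cultures of the same strain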; conditions: S. cerevisiae mlh1 strain growth inhibition, hits give high values
Method in brief: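 Read-out: growth inhibition versus vehicle controls. Strain: engineered yeast with a defined DNA repair or cell cycle defect, compound-treated.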

[14] = NCI Yeast Anticancer Drug Screen. Data for the sgs1 strain (AID 173);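 note: 0% = growth of vehicle-only control cultures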; conditions: S. cerevisiae sgs1 mutant, hits give high values
Method in brief: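 Read-out: yeast growth inhibition relative to vehicle controls, following compound exposure of a strain with a defined DNA repair/cell cycle alteration.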

[15] = NCI Yeast Anticancer Drug Screen. Data for the mlh1 rad18 strain (AID 175); conditions: S. cerevisiae mlh1 rad18 strain growth inhibition, hits give high values
Method in brief: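 Yeast w/ defined DNA-repair lesions; compound exposure; growth vs vehicle controls → % inhibition.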

[16] = NCI Yeast Anticancer Drug Screen. Data for the rad18 strain (AID 177); conditions: S. cerevisiae rad18 mutant growth inhibition, hits give high values
Method in brief: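 Readout: growth inhibition vs vehicle controls. Cells: genetically altered yeast strain, DNA repair defect.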

[17] = at 5.0 µM (retest, dose inferred, filed as 0.5)
[18] = at 50.0 µM (retest, dose inferred, filed as 5.0)

Measured: growth inhibition

Oc1c2c(c(O)c3ccccc13)C1(N=N2)c2ccccc2Oc2ccccc21
inactive: [1]; at 1.2 µM 20% | [2]; at 1.2 µM 2% | [2]; at 3.7 µM 34% | [3]; at 1.2 µM 8% | [3]; at 3.7 µM 54% | [4]; at 1.2 µM 10% | [4]; at 3.7 µM 47% | [5]; at 1.2 µM 17% | [5]; [17] 46% | [6]; at 1.2 µM 10% | [6]; at 3.7 µM 44% | [6]; [17] 31% | [7]; at 1.2 µM 17% | [7]; at 3.7 µM 44% | [8]; [17] 57% | [9]; at 1.2 µM 15% | [9]; at 3.7 µM 39% | [10]; [17] 19% | [11]; at 1.2 µM 8% | [11]; at 3.7 µM 62% | [11]; [17] 21% | [12]; at 1.2 µM 4% | [12]; at 3.7 µM 49% | [13]; at 1.2 µM 13% | [13]; at 3.7 µM 43% | [14]; at 1.2 µM 14% | [15]; [17] 42% | [16]; at 1.2 µM 18%
active: [1]; at 3.7 µM 72% | [1]; at 11.0 µM 98% | [1]; at 33.0 µM 97% | [1]; at 100.0 µM 93% | [2]; at 11.0 µM 98% | [2]; at 33.0 µM 98% | [2]; at 100.0 µM 96% | [3]; at 11.0 µM 93% | [3]; at 33.0 µM 95% | [3]; at 100.0 µM 85% | [4]; at 11.0 µM 98% | [4]; at 33.0 µM 97% | [4]; at 100.0 µM 94% | [5]; at 3.7 µM 82% | [5]; at 11.0 µM 98% | [5]; at 33.0 µM 94% | [5]; [18] 98% | [5]; at 50.0 µM 98.5% | [5]; at 100.0 µM 90% | [6]; at 11.0 µM 98% | [6]; at 33.0 µM 97% | [6]; [18] 98% | [6]; at 50.0 µM 98.7% | [6]; at 100.0 µM 94% | [7]; at 11.0 µM 98% | [7]; at 33.0 µM 96% | [7]; at 100.0 µM 92% | [8]; [18] 98% | [8]; at 50.0 µM 98.6% | [9]; at 11.0 µM 98% | [9]; at 33.0 µM 95% | [9]; at 100.0 µM 88% | [10]; [18] 97% | [10]; at 50.0 µM 92.2% | [11]; at 11.0 µM 98% | [11]; at 33.0 µM 96% | [11]; [18] 97% | [11]; at 50.0 µM 99% | [11]; at 100.0 µM 93% | [12]; at 11.0 µM 98% | [12]; at 33.0 µM 97% | [12]; at 100.0 µM 94% | [13]; at 11.0 µM 98% | [13]; at 33.0 µM 97% | [13]; at 100.0 µM 94% | [14]; at 3.7 µM 81% | [14]; at 11.0 µM 98% | [14]; at 33.0 µM 98% | [14]; at 100.0 µM 95% | [15]; [18] 98% | [15]; at 50.0 µM 98% | [16]; at 3.7 µM 74% | [16]; at 11.0 µM 98% | [16]; at 33.0 µM 96% | [16]; at 100.0 µM 92%

C=CC(C)(C)N1C(=O)C(C(C)=O)=C(O)C1Cc1c[nH]c2ccccc12 (stereo unspecified)
active: [1]; at 100.0 µM 87% | [2]; at 100.0 µM 71% | [4]; at 100.0 µM 95% | [5]; at 100.0 µM 78% | [6]; at 100.0 µM 88% | [7]; at 100.0 µM 95% | [8]; [18] 73% | [9]; at 100.0 µM 83% | [11]; at 100.0 µM 84% | [12]; at 100.0 µM 92% | [14]; at 100.0 µM 90% | [15]; [18] 86%
inactive: [1]; at 1.2 µM -1% | [1]; at 3.7 µM -4% | [1]; at 11.0 µM -2% | [1]; at 33.0 µM 19% | [2]; at 1.2 µM 1% | [2]; at 3.7 µM 5% | [2]; at 11.0 µM 3% | [2]; at 33.0 µM 20% | [3]; at 1.2 µM -1% | [3]; at 3.7 µM 1% | [3]; at 11.0 µM -4% | [3]; at 33.0 µM -9% | [3]; at 100.0 µM -15% | [4]; at 1.2 µM -2% | [4]; at 3.7 µM -4% | [4]; at 11.0 µM -1% | [4]; at 33.0 µM 16% | [5]; at 1.2 µM -2% | [5]; at 3.7 µM -2% | [5]; [17] 0% | [5]; at 11.0 µM -2% | [5]; at 33.0 µM 10% | [5]; [18] 48% | [5]; at 50.0 µM 28.6% | [6]; at 1.2 µM 0% | [6]; at 3.7 µM 1% | [6]; [17] -18% | [6]; at 11.0 µM 7% | [6]; at 33.0 µM 21% | [6]; [18] -8% | [6]; at 50.0 µM 58.7% | [7]; at 1.2 µM -3% | [7]; at 3.7 µM -3% | [7]; at 11.0 µM -1% | [7]; at 33.0 µM 21% | [8]; [17] 18% | [8]; at 50.0 µM 52.8% | [9]; at 1.2 µM -5% | [9]; at 3.7 µM -12% | [9]; at 11.0 µM -9% | [9]; at 33.0 µM 16% | [10]; [17] -4% | [10]; [18] 21% | [10]; at 50.0 µM 32.8% | [11]; at 1.2 µM -3% | [11]; at 3.7 µM -2% | [11]; [17] -11% | [11]; at 11.0 µM 0% | [11]; at 33.0 µM 15% | [11]; [18] 55% | [11]; at 50.0 µM 46.8% | [12]; at 1.2 µM -1% | [12]; at 3.7 µM -1% | [12]; at 11.0 µM -1% | [12]; at 33.0 µM 16% | [13]; at 1.2 µM -6% | [13]; at 3.7 µM 0% | [13]; at 11.0 µM 0% | [13]; at 33.0 µM 14% | [13]; at 100.0 µM 66% | [14]; at 1.2 µM 0% | [14]; at 3.7 µM 0% | [14]; at 11.0 µM 2% | [14]; at 33.0 µM 17% | [15]; [17] 55% | [15]; at 50.0 µM 68.5% | [16]; at 1.2 µM 0% | [16]; at 3.7 µM -3% | [16]; at 11.0 µM -1% | [16]; at 33.0 µM 9% | [16]; at 100.0 µM 66%
